According to PubChem BioAssay AID720597 (Broad Institute, 2013):
Results with a measured potency or affinity are listed apart. Calls of active or inactive are those of the source.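 How the source made its calls: active means fitted half-maximal dose no more than twice the top valid tested dose, for compounds that lower signal; inconclusive means fit invalid, or curve flat with activity between -70 and -30; inactive means potency past limit, curve flat within ±30, or signal increasing.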

What follows are compounds tested against NAD-dependent protein deacylase sirtuin-5, mitochondrial (Homo sapiens) (UniProt Q9NXA8) (assay: SIRT5 deacylase inhibitors, dose response, biochemical, fluorescence imaging, cherry-pick, set 6 (AID 720597;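 further: lower AMC signal can also come from blocking the trypsin step; 0% = median of neutral control wells and -100% = median of positive control wells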)). Details: Purified SirT5, succinyl-peptide-AMC/trypsin fluorescence; series mostly up to 15 µM; activity change, negative = inhibition: at the top concentration.
NAD-dependent protein deacylase sirtuin-5, mitochondrial (Homo sapiens), sequence (Q9NXA8 whole entry, looked up): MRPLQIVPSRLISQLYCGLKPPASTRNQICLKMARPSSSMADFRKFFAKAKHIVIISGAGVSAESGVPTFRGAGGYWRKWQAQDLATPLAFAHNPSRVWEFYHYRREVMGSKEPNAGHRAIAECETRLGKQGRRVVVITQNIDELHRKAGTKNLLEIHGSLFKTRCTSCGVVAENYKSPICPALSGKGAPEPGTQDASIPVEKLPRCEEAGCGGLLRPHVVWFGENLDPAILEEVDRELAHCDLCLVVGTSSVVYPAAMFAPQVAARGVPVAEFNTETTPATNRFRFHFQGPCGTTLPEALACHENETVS

Activity change, negative = inhibition, inactive:
C[C@H](CO)N1C[C@H](C)[C@H](CN(C)S(=O)(=O)c2cccs2)Oc2c(NC(=O)C3CCCCC3)cccc2C1=O -21%
COc1ccc(NC(=O)Nc2ccc3c(c2)C(=O)N([C@H](C)CO)C[C@H](C)[C@@H](CN(C)Cc2ccc(C(F)(F)F)cc2)O3)cc1 -6.42%
COc1ccc(S(=O)(=O)Nc2ccc3c(c2)CC(=O)N([C@@H](C)CO)C[C@H](C)[C@H](CN(C)Cc2ccc(C(F)(F)F)cc2)O3)cc1 -13.8% [at 7.5 µM]
C[C@@H]1CN([C@@H](C)CO)C(=O)c2cc(NS(=O)(=O)c3ccc(F)cc3)ccc2O[C@@H](C)CCCCO[C@H]1CN(C)Cc1ccc(C(F)(F)F)cc1 -16.4%
COc1ccccc1C#Cc1ccc([C@H]2[C@@H](CO)N3CCCCN(C(=O)C4CCCC4)C[C@@H]23)cc1 1.76%
C[C@@H]1CN([C@@H](C)CO)C(=O)c2cc(NS(=O)(=O)c3ccc(Cl)cc3)ccc2O[C@@H](C)CCCCO[C@@H]1CN(C)Cc1ccc(C(F)(F)F)cc1 3.58%
C[C@H]1CN([C@@H](C)CO)S(=O)(=O)c2ccc(/C=C/c3ccccc3)cc2O[C@@H]1CN(C)C(=O)NC1CCCCC1 15.3%
Cc1ccc(S(=O)(=O)N(C)C[C@H]2OCCCC[C@@H](C)Oc3ccc(NS(=O)(=O)c4ccc(Cl)cc4)cc3C(=O)N([C@H](C)CO)C[C@H]2C)cc1 -12.6%
C[C@@H]1CN([C@H](C)CO)C(=O)c2cccc(N(C)C)c2O[C@@H]1CN(C)C(=O)NC1CCCCC1 -11.7%
COc1ccc(S(=O)(=O)Nc2ccc3c(c2)C(=O)N([C@@H](C)CO)C[C@@H](C)[C@@H](CN(C)S(=O)(=O)c2ccccc2)OCCCC[C@@H](C)O3)cc1 12.3%
COCC(=O)NC[C@H]1N[C@H](CO)[C@@H]1c1ccc(C2=CCCCC2)cc1 15%
C[C@@H]1CN([C@@H](C)CO)C(=O)c2cc(C#CC3CCCCC3)cnc2O[C@H]1CN(C)S(=O)(=O)c1cccc(F)c1 -1.14%
COc1ccc(S(=O)(=O)Nc2ccc3c(c2)C(=O)N([C@H](C)CO)C[C@@H](C)[C@@H](CN(C)Cc2ccc(Cl)c(Cl)c2)O3)cc1 6.62%
Cc1ccc(-c2cnc3c(c2)C(=O)N([C@@H](C)CO)C[C@H](C)[C@@H](CN(C)C(=O)c2cccnc2)O3)cc1 23%
COc1ccc(CN(C)C[C@H]2Oc3c(NS(=O)(=O)c4ccccc4)cccc3C(=O)N([C@@H](C)CO)C[C@H]2C)cc1 -24.4%
CCCC#Cc1ccc2c(c1)O[C@@H](CN(C)C(=O)c1ccccc1F)[C@@H](C)CN([C@@H](C)CO)S2(=O)=O 9.71%
C[C@@H]1CN([C@@H](C)CO)C(=O)Cc2cc(NS(=O)(=O)c3ccc(Cl)cc3)ccc2O[C@H]1CN(C)Cc1ccc(Oc2ccccc2)cc1 -16.6%
COc1ccc(S(=O)(=O)N(C)C[C@H]2OCCCC[C@@H](C)Oc3ccc(NS(=O)(=O)c4ccc(F)cc4)cc3C(=O)N([C@H](C)CO)C[C@H]2C)cc1 4.18%
CCOC(=O)N(C)C[C@@H]1OCc2ccccc2-c2ccccc2C(=O)N([C@@H](C)CO)C[C@H]1C 12.9%
Cc1cccc(S(=O)(=O)N2CCCCN3[C@H](CO)[C@@H](c4ccc(-c5ccccc5)cc4)[C@H]3C2)c1 -2.19%
COc1ccc(S(=O)(=O)Nc2ccc3c(c2)CC(=O)N([C@@H](C)CO)C[C@@H](C)[C@H](CN(C)Cc2ccc(C(F)(F)F)cc2)O3)cc1 8.76%
COc1ccc(CN(C)C[C@H]2Oc3c(NC(=O)Nc4ccc(F)cc4)cccc3C(=O)N([C@@H](C)CO)C[C@@H]2C)cc1 -22.5%
CO[C@@H]1CC[C@@H]2CCN(C)C(=O)[C@@H](C)[C@H](OC)CN(C)C(=O)c3cc(C#N)ccc3OC[C@@H]1O2 13.5%
Cc1ccc(S(=O)(=O)N(C)C[C@@H]2OCCCC[C@H](C)Oc3ccc(NS(=O)(=O)c4ccc(Cl)cc4)cc3C(=O)N([C@@H](C)CO)C[C@@H]2C)cc1 -15.5%
C[C@H]1CN([C@@H](C)CO)S(=O)(=O)c2ccc(C#CC3CCCC3)cc2O[C@@H]1CN(C)C(=O)Nc1cc(F)ccc1F 21%
COc1ccc(S(=O)(=O)Nc2ccc3c(c2)C(=O)N([C@H](C)CO)C[C@@H](C)[C@@H](CN(C)Cc2ccc(C(F)(F)F)cc2)OCCCC[C@H](C)O3)cc1 -3.42%
C[C@H](CO)N1C[C@H](C)[C@H](CN(C)C(=O)NC2CCCCC2)Oc2ccc(NC(=O)Nc3ccccc3)cc2C1=O -4.75%

outcome, inactive:
C[C@@H]1CCCCO[C@@H](CN(C)C(=O)Nc2ccc(C(F)(F)F)cc2)[C@@H](C)CN([C@H](C)CO)C(=O)c2cc(NS(=O)(=O)c3ccc(Cl)cc3)ccc2O1
